Most compounds without a hit are left out; they make up all but 3% or so of the library.
Sm TGR inh: blocks Schistosoma mansoni thioredoxin glutathione reductase | purified TGR, DTNB reduction, TNB absorbance 405 nm | Potency, µM (highest dose often 114 µM), actives largely listed as inhibitors | 3% of 360,000 active | AID 485364; further: nearly all actives have a fitted effect of over 60% in size
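Kinetic colorimetric format: TGR-catalysed, NADPH-driven DTNB reduction monitored via TNB absorbance. Enzyme dispensed at 20 nM; compound exposure 15 min at room temperature before reaction start.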
RE007 growth inh: less growth of the S. pombe RE007 Vpr strain; S. pombe RE007 Vpr strain, BacTiter-Glo ATP luminescence, 24 h; Potency, µM (titrated, usually from 92.2 µM), most hits filed as inhibitors; 0.21% of 360,000 active; active means well fitted falling curve with a large enough effect; inconclusive means small, poorly fitted or top-dose-only effect; inactive means no such curve, though single readings can be large or run the other way; further: nearly all actives have a fitted effect of over 50% in size
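Fission yeast RE007 carrying one integrated HIV-1 vpr copy, seeded at OD 0.01 in PMG+AL medium with 23 nL pinned compound. Grown 24 h at 30 degrees; viability read by BacTiter-Glo luminescence after 5 min.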
LmPK inhibitor: blocks Leishmania mexicana pyruvate kinase activity | Potency, µM (doses to about 57.5 µM), actives largely listed as inhibitors | 0.37% of 290,000 active | Q27686 | purified LmPK, Kinase-Glo ATP luminescence, 1 h
Target sequence (Q27686 whole entry, looked up): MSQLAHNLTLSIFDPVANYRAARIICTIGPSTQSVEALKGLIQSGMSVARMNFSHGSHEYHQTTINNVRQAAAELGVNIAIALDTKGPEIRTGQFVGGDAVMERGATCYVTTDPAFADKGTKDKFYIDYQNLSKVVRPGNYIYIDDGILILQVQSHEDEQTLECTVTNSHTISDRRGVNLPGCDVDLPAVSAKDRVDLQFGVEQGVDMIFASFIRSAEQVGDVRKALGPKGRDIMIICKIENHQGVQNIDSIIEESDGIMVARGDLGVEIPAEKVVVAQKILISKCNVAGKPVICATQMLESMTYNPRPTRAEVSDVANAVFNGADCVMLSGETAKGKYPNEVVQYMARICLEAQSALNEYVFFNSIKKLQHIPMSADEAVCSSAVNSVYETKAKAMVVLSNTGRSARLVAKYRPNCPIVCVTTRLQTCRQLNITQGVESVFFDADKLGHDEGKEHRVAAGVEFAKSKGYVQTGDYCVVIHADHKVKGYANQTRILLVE
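qHTS format; LmPK 0.1 nM; substrates PEP 0.5 mM and ADP 0.1 mM. One-hour room-temperature incubation, then coupled luciferase luminescence; 0.5 nM enzyme wells mark activation.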
TbPYK inhibitor: inhibitors of Trypanosoma brucei pyruvate kinase; Potency, µM (series often up to 76.8 µM), actives largely listed as inhibitors; Q57TT1; TbPYK enzyme, Kinase-Glo Plus ATP luminescence, 45 min; 0.12% of 410,000 active; further: nearly all actives have a fitted effect of over 50% in size
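Quantitative HTS: titrated library compounds versus trypanosomal pyruvate kinase in TEA buffer (pH 7.2) containing KCl, MgCl2, BSA and Tween-20. Reactions were initiated with ADP, 130 uM final. Kinase-Glo Plus luminescence was read after 45 min at RT.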
Of the large screens only hits and unclear results are named; the others gave an inactive call. Unless noted, the call rests on the fitted dose curve; in most records, active means well fitted curve in the direction sought with a large enough effect; inconclusive means small, poorly fitted or top-dose-only effect, or another doubt; inactive means no such curve, though single readings can be large; an effect the other way counts as inactive or inconclusive.

O=c1[nH]c(=S)n(C2CC2)c(O)c1/C=N/Nc1ccccc1	Sm TGR inh 20µM
Cc1cccc(C)c1NC(=O)C(c1ccncc1)n1c(=O)c(-c2cc3ccccc3[nH]2)nc2ccccc21 (stereo not drawn)	none (no result: Sm TGR inh, LmPK inhibitor, TbPYK inhibitor)
Cc1ccc(NCc2ccc(O)c3ncccc23)cc1C	none
COc1ccccc1-c1nnc(NC(=O)CCS(=O)(=O)c2ccccc2)o1	Sm TGR inh 40µM
CCCCCCCCCCCCCCCC[N+](C)(C)CCl	RE007 growth inh 22.4µM (no result: Sm TGR inh, LmPK inhibitor)
O=C(O)c1cccc(NC(=O)c2ccc(N3C(=O)c4ccc(C(=O)Nc5cccc(C(=O)O)c5)cc4C3=O)cc2)c1	none
CCN(CC)C(=O)CSc1nc2c(c(=O)n(C)c(=O)n2C)n1Cc1ccccc1	none (no result: RE007 growth inh, LmPK inhibitor)
CC1(C)CC(=O)C(N=Nc2ccc(-c3ccccc3)cc2)=C(O)C1	none
COc1ccc(NC(=O)CN(C)C(=O)c2cccc(S(=O)(=O)N3CCN(C)CC3)c2)cc1	Sm TGR inh 89.1µM (no result: LmPK inhibitor)
O=C(CSc1ccc(-c2ccco2)nn1)N1CCCCCC1	Sm TGR inh 25µM
COc1ccc(NC2CC(=O)N(c3cccc(C)c3)C2=O)cc1 (stereo not drawn)	Sm TGR inh 35.5µM
CC(=O)N(Cc1ccccc1)c1ncc2c(n1)c(=O)c(C#N)c1ccccn12	Sm TGR inh 45µM
c1ccc(Cc2noc(CN3CCCN(C4Cc5ccccc5C4)CC3)n2)cc1	Sm TGR inh 25.1µM
Cc1ccccc1-c1nc(SCc2cccnc2)c2c(=O)n(C)c(=O)n(C)c2n1	Sm TGR inh 44.7µM, RE007 growth inh inconclusive
CCn1c(-c2cc(C3CC3)nc3ccccc23)n[nH]c1=S	Sm TGR inh 44.7µM, TbPYK inhibitor inconclusive (no result: RE007 growth inh)
Cc1cc(F)ccc1NC(=O)c1c(C)oc2c1C1=NCCN1C=N2	none (no result: RE007 growth inh, LmPK inhibitor)
COc1ccc(C(=O)COC(=O)/C=C/c2ccco2)cc1F	Sm TGR inh 22.4µM (no result: LmPK inhibitor)
O=c1cc(-c2ccccc2)[nH]c2ccccc12	RE007 growth inh inconclusive
Cc1cccc(C)c1N1C(=O)C2ON(c3ccccc3)C(c3ccncc3)C2C1=O (stereo not drawn)	none
CC1=NN(c2ccccc2)C(=O)/C1=C/c1c(O)[nH]c(=S)[nH]c1=O	Sm TGR inh 8.9µM
CC(C)(C)N=C1C([N+](=O)[O-])=CC=C2C1=NC1(CCCCC1)N2O	Sm TGR inh inconclusive
Cc1cccc(CNc2ncnc3ccc(-c4ccc5c(ccn5C)c4)cc23)c1	none (no result: RE007 growth inh, LmPK inhibitor, TbPYK inhibitor)
O=C(/C=C/c1ccc(Cl)cc1Cl)c1nc2ccccc2[nH]1	RE007 growth inh 7.94µM
CC1CC(C)CN(c2oc(-c3ccccc3F)nc2C#N)C1 (stereo not drawn)	none
COc1ccccc1-n1c(-c2ccccc2)n[nH]c1=S	TbPYK inhibitor 6.31µM (no result: Sm TGR inh)
Cc1cc(/C=N/NC(=O)c2ccoc2C)cc(C)c1O	none (no result: Sm TGR inh, LmPK inhibitor)
O=C1CC(/C=C/c2ccco2)=Nc2ccccc2N1	Sm TGR inh 45µM
COc1cccc(CNC(=O)C2CCN(c3nnc(-n4c(C)ccc4C)s3)CC2)c1	Sm TGR inh inconclusive (no result: RE007 growth inh, LmPK inhibitor)
COC(=O)C(CC(=O)c1ccc(C)cc1)n1cccn1 (stereo not drawn)	Sm TGR inh inconclusive
CCOc1c(Cl)cc(CNc2ccc(N3CCCC3)cc2)cc1OC	Sm TGR inh 13µM, TbPYK inhibitor inconclusive
Cc1ccc(C(=O)N2CCN(Cc3cc(=O)n4nc(-c5ccccc5)sc4n3)CC2)cc1	none (no result: RE007 growth inh, LmPK inhibitor)
CC(O)(c1cccc(F)c1)c1nc(-c2cccc(C(F)(F)F)c2)cs1 (stereo not drawn)	RE007 growth inh 35.5µM (no result: Sm TGR inh, LmPK inhibitor)
Oc1ccc2ccccc2c1CNc1ccccn1	Sm TGR inh 2.2µM
CCOC(=O)C1CCCN(c2c(N3CCN(C)CC3)c(=O)c2=O)C1 (stereo not drawn)	Sm TGR inh 5.62µM
CN1N=C2c3ccccc3CCC2C1c1ccc(F)cc1 (stereo not drawn)	none
CCN(Cc1nc(-c2cccc(Cl)c2)no1)CC1CCCO1 (stereo not drawn)	none
Oc1c(C(c2ccccc2)N2CCC(O)CC2)sc2nc(-c3ccco3)nn12 (stereo not drawn)	none (no result: RE007 growth inh, LmPK inhibitor)
Cc1ccc(S(=O)(=O)NCCc2sc3nc(-c4ccccc4)nn3c2C)cc1C	none (no result: RE007 growth inh, LmPK inhibitor)
COc1ccccc1NC(=O)CSc1ccc(-c2ccco2)nn1	Sm TGR inh 20µM
CC(=O)Oc1c(C)cc(O)c2ccccc12	Sm TGR inh 39.8µM (no result: RE007 growth inh, TbPYK inhibitor)

Bioassay records from PubChem BioAssay.
